High-throughput results as filed in PubChem.
This is a sample that favours compounds with a hit; in the whole collection about 3% have one here.
12-hLO inh – inhibitors of human 12-lipoxygenase (ALOX12); actives 0.12% (n = 150,000); purified 12-hLO, xylenol orange hydroperoxide absorbance; AID 1452; P18054; Potency, µM (titrated, usually from 57.1 µM), for inactives: at the highest dose activity change, negative = inhibition, most hits filed as inhibitors; also: potency is read from the fitted curve at half-maximal effect; nearly all actives have a fitted effect of over 55% in size
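150 nM 12hLO, 25 mM Hepes pH 7.0 + 0.01% Triton X-100; cpd preinc 15 min RT; 40 uM arachidonic acid, 30 min RT; Fe-XO 30 min; A573/A405 ratio as read-out.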
PNC inhibitor – perinucleolar compartment assembly inhibition; PC3M PTB-GFP, PNC prevalence imaging, 16 h; hits give low values; activity change (PNC), negative = inhibition, % at 10 µM; actives 3.1% (n = 140,000);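 active = readout at or below -70, meaning at least 70% loss of cells showing the perinucleolar compartment, a nuclear body marking cancer cells; inconclusive = readout between -30 and a set limit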;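 also: plate controls were DMSO wells for no effect and camptothecin positive control wells for full effect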
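PC3M cells stably expressing PTB-GFP, 750–1000 cells/well, treated 16 h at 37 °C with compound (23 nl of library stock), in duplicate. After paraformaldehyde fixation and Hoechst stain, imaged at 20x; PNC prevalence scored by image analysis.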
15-hLO-2 inh – inhibitors of human 15-lipoxygenase 2 (ALOX15B). O15296. purified 15hLO-2, xylenol orange hydroperoxide absorbance. Potency, µM (titrated, usually from 57.1 µM), without a hit: at the highest dose activity change, negative = inhibition, actives largely listed as inhibitors. actives 0.56% (n = 110,000). AID 881; also: potency is read from the fitted curve at half-maximal effect; nearly all actives have a fitted effect of over 60% in size
Target sequence (O15296 whole entry, looked up): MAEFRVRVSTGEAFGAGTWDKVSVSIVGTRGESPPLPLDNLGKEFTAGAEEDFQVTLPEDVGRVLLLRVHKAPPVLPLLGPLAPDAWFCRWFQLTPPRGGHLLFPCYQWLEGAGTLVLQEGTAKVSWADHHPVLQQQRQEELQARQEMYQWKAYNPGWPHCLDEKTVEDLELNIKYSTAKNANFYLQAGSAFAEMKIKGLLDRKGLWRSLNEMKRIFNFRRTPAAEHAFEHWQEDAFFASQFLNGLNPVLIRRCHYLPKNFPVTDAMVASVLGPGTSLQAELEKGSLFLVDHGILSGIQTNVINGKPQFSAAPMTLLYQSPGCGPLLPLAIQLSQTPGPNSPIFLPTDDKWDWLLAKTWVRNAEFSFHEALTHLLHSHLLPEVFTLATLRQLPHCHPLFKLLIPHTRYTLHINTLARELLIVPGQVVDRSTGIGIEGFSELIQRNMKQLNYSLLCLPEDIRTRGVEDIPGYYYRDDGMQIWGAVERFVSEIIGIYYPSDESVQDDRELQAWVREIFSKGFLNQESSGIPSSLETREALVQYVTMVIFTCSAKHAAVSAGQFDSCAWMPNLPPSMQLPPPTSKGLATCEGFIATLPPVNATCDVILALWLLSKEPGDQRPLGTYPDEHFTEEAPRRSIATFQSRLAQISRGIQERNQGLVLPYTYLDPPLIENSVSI
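Enzyme 50 nM, AA 45 uM, 25 mM Hepes pH 7.5 + 0.01% Triton X-100; cpd preinc 15 min RT, rxn 90 min RT; stop/detect with 200 uM XO + 300 uM Fe(II) in 50 mM H2SO4, 30 min; A573/A405.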
IMPase inh – membrane-permeable compound that blocks inositol monophosphatase | P97697 | CHO-M1 cells, IP1 accumulation, HTRF TR-FRET ratio | inhibition (IP1 accumulation), % at 46.1 µM | 120,000 tested, under 10 active; active = well fitted curve in the direction sought with a large enough effect in the signal ratio, not every such curve was filed as active; inconclusive = small, poorly fitted or top-dose-only effect, or a change in a side signal; inactive = no such curve, though single readings can be large or run the other way; the % refers to the signal ratio;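 also: cells stimulated with carbachol in lithium chloride buffer; plate controls were DMSO basal wells for no effect and reference inhibitor wells for full effect; higher means more IMPase inhibition seen as more IP1 and lower FRET ratio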
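In this qHTS, compounds (final up to 46 uM) act on CHO-M1 cells that are then activated through the M1 receptor with carbachol, in pH 7.4 buffer containing 50 mM LiCl, for 30 min. IP1 accumulation is quantified by the IP-One immunoassay.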
The depositor's hits bear a star; [ ] = another dose, or the depositor's remark. Unless noted, calls follow the shape of the dose curve; as a rule, active = well fitted curve in the direction sought with a large enough effect; inconclusive = small, poorly fitted or top-dose-only effect, or another doubt; inactive = no such curve, though single readings can be large; an effect the other way counts as inactive or inconclusive. Unless noted, % is scaled to controls: 0 for no effect and ±100 for the full control effect.

`O=C(/C=C/c1ccncc1)c1ccc(NC(=O)c2ccccc2F)cc1` gave 12-hLO inh -2% and PNC inhibitor 49.
`O=c1c(-c2ccnn2-c2cccc(Cl)c2)cnc2n1CCS2` gave 12-hLO inh -3%, PNC inhibitor -81*, 15-hLO-2 inh -3% and IMPase inh 1.
`CCCCN1Cc2cc(C(=O)c3cc(F)ccc3O)cnc2NC1=O` gave 12-hLO inh -8%, PNC inhibitor -3, 15-hLO-2 inh -3% and IMPase inh 2.
Screening O=c1[nH]c(CCC2CCCC2)nc2ccccc12 returned 12-hLO inh 1% and PNC inhibitor 51.
Cc1ccc(C)c(Sc2ccc(NC(=O)CCl)cc2)c1 was read as 12-hLO inh -3% and PNC inhibitor -12.
`COCCOC(=O)c1[nH]c2c(c1C)C(=O)CC(c1ccco1)C2` (configuration not stated) gave 12-hLO inh -7%, PNC inhibitor -95*, 15-hLO-2 inh -15% and IMPase inh 4.
For CCCSC1=N/C(=C\C=C\c2ccco2)C(=O)S1 the results were 12-hLO inh inconclusive, PNC inhibitor 14, 15-hLO-2 inh 25µM* and IMPase inh -2.
Cc1nc(N2CCN(S(=O)(=O)c3cccc4nonc34)CC2)c2c3c(sc2n1)CCCC3 was read as 12-hLO inh 0%, PNC inhibitor -18, 15-hLO-2 inh 10% and IMPase inh 3.
`COc1ccccc1C(=O)Nc1cccc(N(C)S(C)(=O)=O)c1` gave 12-hLO inh 0%, PNC inhibitor -100* and IMPase inh -3.
Screening Cc1ccc(C2(C)NC(=O)N(CC(=O)Nc3cc(S(=O)(=O)N4CCOCC4)ccc3C)C2=O)cc1 (configuration not stated) returned 12-hLO inh -4% and PNC inhibitor -115*.
O=C(c1ccc(C(F)(F)F)cc1)N1CCC(=O)N(C(COCc2ccc(C(F)(F)F)cc2)Cc2ccccc2)CC1 (configuration not stated) was read as 12-hLO inh -7% and PNC inhibitor 26.
CCCCCCn1c(SCCC)nc2c1c(=O)[nH]c(=O)n2C was read as 12-hLO inh 1%, PNC inhibitor -86*, 15-hLO-2 inh -7% and IMPase inh 3.
Screening Cc1ccc(OCc2nnc(SCCN3CCOCC3)n2C)cc1 returned 12-hLO inh -7%, PNC inhibitor -9, 15-hLO-2 inh -10% and IMPase inh -3.
For Cc1ccc(C(=O)N2CCN(c3ccccc3)CC2)cc1C the results were 12-hLO inh -1%, PNC inhibitor -107*, 15-hLO-2 inh -8% and IMPase inh 20.
`COCC(=O)N1CCC2(CCCN(Cc3cc(C(F)(F)F)cc(C(F)(F)F)c3)C2)CC1` gave 12-hLO inh 1% and 15-hLO-2 inh 8%.
COc1ccccc1-c1nnc(NC(=O)OCC(C)C)s1 was read as 12-hLO inh -4%, PNC inhibitor -20, 15-hLO-2 inh 6% and IMPase inh -14.
For COc1ccc(C2=NOC(Cn3c(Cc4ccc(Cl)cc4)nc4c3c(=O)n(C)c(=O)n4C)C2)cc1 (configuration not stated) the results were 12-hLO inh 0%, PNC inhibitor -108*, 15-hLO-2 inh 0% and IMPase inh 6.
`Cc1ccc(N=Nc2c(O)ccc3cc(S(=O)(=O)O)ccc23)cc1` gave 12-hLO inh -8%[11.4 µM] and 15-hLO-2 inh -6%[11.4 µM].
Screening Cc1ccc2ccc(C(Nc3ccccn3)c3ccccc3)c(O)c2n1 (configuration not stated) returned 12-hLO inh -21%, PNC inhibitor -82*, 15-hLO-2 inh 55% and IMPase inh 7.
`CCOc1ccccc1CNn1nnnc1N` gave 12-hLO inh -1% and PNC inhibitor -6.
For CCOc1nc(NCCC2=CCCCC2)nc(N2CCOCC2)n1 the results were 12-hLO inh 0%, PNC inhibitor -23, 15-hLO-2 inh 39% and IMPase inh -7.
`Cc1cc(C)c(NC(=O)c2ccc[n+](Cc3ccc([N+](=O)[O-])cc3)c2)c(C)c1` gave 12-hLO inh 7% and PNC inhibitor inconclusive.
For CCC1CCCCN1Cc1nc2c(c(=O)n(C)c(=O)n2C)n1CC(C)C (configuration not stated) the results were 12-hLO inh -1%, PNC inhibitor -95*, 15-hLO-2 inh 4% and IMPase inh 10.
`CC1CCN(S(=O)(=O)c2ccc(NC(=O)Cc3cccs3)cc2)CC1` gave 12-hLO inh -9%, PNC inhibitor -9, 15-hLO-2 inh inconclusive and IMPase inh -5.
For CC(=O)c1cccc(NC(=O)C(OC(=O)c2cccc(S(=O)(=O)N(C)c3ccccc3)c2)c2ccccc2)c1 (configuration not stated) the results were 12-hLO inh -4% and PNC inhibitor 35.
For C[C@]1(c2ccccc2)OC(C(=O)O)=CC1=O the results were 12-hLO inh -4%, 15-hLO-2 inh 12% and IMPase inh 3.
Screening O=c1c(-c2ccnn2-c2ccc(F)cc2)cnc2n1CCS2 returned 12-hLO inh -7%, PNC inhibitor -28, 15-hLO-2 inh -2% and IMPase inh inconclusive.
Screening Cn1c(SCC(=O)C(C)(C)C)nnc1-c1cccnc1 returned 12-hLO inh -2%, PNC inhibitor -6, 15-hLO-2 inh -6% and IMPase inh 13.
`CCOc1cc(C2C(C(=O)OC)=C(C)N=C3SC(C)C(=O)N32)ccc1OC(C)=O` (configuration not stated) gave 12-hLO inh -2%, PNC inhibitor -18, 15-hLO-2 inh 3% and IMPase inh 1.
For Brc1ccccc1-c1nnc(CSc2nnc3sc4ccccc4n23)o1 the results were 12-hLO inh 3%, PNC inhibitor -17, 15-hLO-2 inh -9% and IMPase inh -4.
For CC1CCN(c2c(NCC3CCC(C(=O)Nc4ccccn4)CC3)c(=O)c2=O)CC1 (configuration not stated) the results were 12-hLO inh -1% and PNC inhibitor -119*.
Screening Cc1ccc(S(=O)(=O)N2CCOCC2)cc1C(=O)Nc1c(C)n(C)n(-c2ccccc2)c1=O returned 12-hLO inh -3%, PNC inhibitor -100*, 15-hLO-2 inh 1% and IMPase inh 0.
For CC(C)N(CCNC(=O)C1CCN(S(=O)(=O)N2CCOCC2)CC1)Cc1ccccc1 the results were 12-hLO inh 2%, PNC inhibitor -102* and IMPase inh 13.
`CC1(C)Cc2c(c(N3CCOCC3)nc3sc4c(NCc5ccco5)nnnc4c23)CS1` gave 12-hLO inh -14%, PNC inhibitor -81*, 15-hLO-2 inh inconclusive and IMPase inh 4.
Screening CC(C)CCn1c(O)c(N=Nc2ccccn2)c2ccccc21 returned 12-hLO inh -6% and PNC inhibitor inconclusive.
O=C(/C=N/O)Nc1cccnc1 was read as 12-hLO inh 1%, PNC inhibitor -100* and IMPase inh -7.
CC(C)Cc1[nH]c(=O)c(C#N)c2c1COC(C)(C)C2 was read as 12-hLO inh 3%, PNC inhibitor 5, 15-hLO-2 inh 2% and IMPase inh 6.
For CN(C)c1ncc2nc(-c3ccccc3)c(=O)n(CCC#N)c2n1 the results were 15-hLO-2 inh 2%.
Screening CN(C)CCCSc1nc2ccccc2[nH]1 returned 12-hLO inh -6%[11.4 µM] and 15-hLO-2 inh -7%[11.4 µM].
